Results: PubChem BioAssay (NCATS)
Where “and” joins values, the source holds several entries; their conditions need not be identical. Equal entries are not always repeated. A number with no mark means an inactive call. Inconclusive results are not listed. Calls of active or inactive are those of the source. Unless noted, calls come from the whole dose curve; as a rule, active = well fitted curve in the direction sought with a large enough effect; inconclusive = small, poorly fitted or top-dose-only effect, or another doubt; inactive = no such curve, though single readings can be large; an effect the other way counts as inactive or inconclusive.

Test system: not listed separately
Test: qHTS assay to identify small molecules that stimulate interleukin-8 (IL-8) secretion (AID 651758; active = well fitted activation curve with a large enough effect in the signal ratio; the % refers to the signal ratio; note: potency is the fitted concentration of half-maximal effect; for activation: 0% is about no effect)
Conditions: HTRF ratio (665/615); series mostly up to 92.2 µM; activation: at the top concentration
Summary of the method: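 Quantitative HTS in THP-1 monocytic cells at 2000 cells per well, with 16 hrs compound incubation at 37 C. IL-8 in the medium was then quantified by HTRF immunoassay, read after 1-3 hrs at room temperature.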

SMILES | activation | Potency
O=S(=O)(O)O | 14.4% | –
CC1=C2[C@@H]([C@H](C)CC[C@H]2/C=C(\C)C(=O)O)[C@H](O)C1 | -6.09% | –
CC1=C(/C=C/C(C)=C/C=C/C(C)=C/CO)C(C)(C)CCC1 | – | 37.6 µM (active)
CC(O)CO (stereo unspecified) | 15.3% | –
O=C(O)CCC(=O)C(=O)O | 4.57% | –
IC(I)I | 4.7% | –
CCCCCCCC/C=C\CCCCCCCC(=O)O | -16.9% | –

Test system: not listed separately
Test: qHTS assay for environmental chemicals that activate the Aryl hydrocarbon Receptor (AhR) signaling pathway (AID 651777); note: % of control where 0% means no effect; nearly all actives have a fitted effect of over 15% in size
Conditions: 1A2-DRE human hepatoma cells, luciferase, 24 h; hits give high values
Summary of the method: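 Induction of CYP1A2 transcription through AhR is detected by luciferase in 1A2-DRE hepatoma cells. Compounds or DMSO act for 24 hr at 37 C before a 30 min One-Glo step at room temperature.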

SMILES | activation
Nc1ccn([C@H]2CS[C@@H](CO)O2)c(=O)n1 | 0.73%
O=S(=O)(O)O | -0.349% and 1.61%
CCCCC(CC)COC(=O)CC(C(=O)OCC(CC)CCCC)S(=O)(=O)O (stereo unspecified) | 0.833%
CC(C)(C)NC(=O)[C@@H]1C[C@@H]2CCCC[C@@H]2CN1C[C@@H](O)[C@H](Cc1ccccc1)NC(=O)[C@H](CC(N)=O)NC(=O)c1ccc2ccccc2n1 | 0.529%
CC1=C2[C@@H]([C@H](C)CC[C@H]2/C=C(\C)C(=O)O)[C@H](O)C1 | 1.08%
CC1=C(/C=C/C(C)=C/C=C/C(C)=C/CO)C(C)(C)CCC1 | 1.25% and 1.27%
C[C@H]1C[C@H]2[C@@H]3CCC4=CC(=O)C=C[C@]4(C)[C@@]3(F)[C@@H](O)C[C@]2(C)[C@@]1(O)C(=O)CO | -2.62%
CCCCCCCC(=O)O | 0.292% and -0.546%
CC1(C)C(C=C(Cl)Cl)C1C(=O)OCc1cccc(Oc2ccccc2)c1 (stereo unspecified) | -0.92% and -0.145% and 0.247%
CC(O)CO (stereo unspecified) | -1.84% and -0.0903%
CCOc1ccc2c(c1)C(C)=CC(C)(C)N2 | 3.55% and 2.98%
CC1=CCC(C(C)(C)O)CC1 (stereo unspecified) | 0.596%
O=C(O)CN(CCN(CC(=O)O)CC(=O)O)CC(=O)O | 2.06% and 1.21%
O=C(O)CCC(=O)C(=O)O | 0.4%
CCCCC/C=C\C/C=C\CCCCCCCC(=O)O | 0.916% and -0.698%
CC(C)=O | -1.82%
IC(I)I | 3.72%
Cc1ccccc1 | 0.0379% and -2.19%
CCCCCCCC/C=C\CCCCCCCC(=O)O | -1.87% and 0.641%

Molecular target: Peroxisome proliferator-activated receptor alpha (Homo sapiens) (UniProt Q07869)
Sequence (Q07869 whole entry, looked up): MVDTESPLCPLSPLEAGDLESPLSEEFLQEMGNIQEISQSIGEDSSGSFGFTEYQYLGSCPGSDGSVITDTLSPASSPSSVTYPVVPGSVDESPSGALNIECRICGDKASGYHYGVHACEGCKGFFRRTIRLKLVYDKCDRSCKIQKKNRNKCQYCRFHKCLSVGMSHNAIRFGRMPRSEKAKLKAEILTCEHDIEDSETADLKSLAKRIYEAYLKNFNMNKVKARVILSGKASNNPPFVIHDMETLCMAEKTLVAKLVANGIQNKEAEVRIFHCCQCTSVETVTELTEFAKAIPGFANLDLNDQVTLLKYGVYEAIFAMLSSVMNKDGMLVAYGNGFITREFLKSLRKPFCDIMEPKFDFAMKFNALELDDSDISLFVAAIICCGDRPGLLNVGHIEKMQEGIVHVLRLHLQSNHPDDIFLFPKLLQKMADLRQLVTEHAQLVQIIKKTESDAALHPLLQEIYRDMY
Test: qHTS assay for small molecule agonists of the peroxisome proliferator-activated receptor alpha (PPARalpha) signaling pathway (AID 651778); note: potency is the fitted concentration of half-maximal effect; for max response: % of control where 0% means no effect
Conditions: PathHunter PPARalpha complementation, chemiluminescence, 6 h; max response: hits give high values
Summary of the method: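 Cells plated at 2,000/well and held overnight at 37 C, 5% CO2, then compound added by pin tool for 6 hr; after PathHunter detection reagent and 60 min at room temperature, chemiluminescence from enzyme complementation was read.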

SMILES | max response | Potency
Nc1ccn([C@H]2CS[C@@H](CO)O2)c(=O)n1 | -3.53% | –
O=S(=O)(O)O | -1.64% and -3.82% | –
CCOC(C)=O | 6.06% | –
CC(C)(C)NC(=O)[C@@H]1C[C@@H]2CCCC[C@@H]2CN1C[C@@H](O)[C@H](Cc1ccccc1)NC(=O)[C@H](CC(N)=O)NC(=O)c1ccc2ccccc2n1 | -0.457% | –
O=CCCCC=O | -1.75% | –
CC1=C2[C@@H]([C@H](C)CC[C@H]2/C=C(\C)C(=O)O)[C@H](O)C1 | -2.98% | –
CC1=C(/C=C/C(C)=C/C=C/C(C)=C/CO)C(C)(C)CCC1 | -3.78% and -1.63% | –
C[C@H]1C[C@H]2[C@@H]3CCC4=CC(=O)C=C[C@]4(C)[C@@]3(F)[C@@H](O)C[C@]2(C)[C@@]1(O)C(=O)CO | -0.118% | –
CCCCCCCC(=O)O | -0.533% and 5% | –
CC1(C)C(C=C(Cl)Cl)C1C(=O)OCc1cccc(Oc2ccccc2)c1 (stereo unspecified) | -0.904% [middle of 4 runs] | –
CC(O)CO (stereo unspecified) | 4.63% and -8.84% | –
CCOc1ccc2c(c1)C(C)=CC(C)(C)N2 | -4.24% and -2.12% | –
CC1=CCC(C(C)(C)O)CC1 (stereo unspecified) | -2.04% | –
O=C(O)CN(CCN(CC(=O)O)CC(=O)O)CC(=O)O | 2.01% and 0.29% | –
O=C(O)CCC(=O)C(=O)O | 4.88% | –
CCCCC/C=C\C/C=C\CCCCCCCC(=O)O | – | 44.7 µM (active) and 28.2 µM (active)
CC(C)=O | -7.67% | –
IC(I)I | -6.19% and -2.33% | –
Cc1ccccc1 | 0.399% and -0.58% | –
CCCCCCCC/C=C\CCCCCCCC(=O)O | – | 35.5 µM (active)

Molecular target: Nuclear receptor ROR-gamma (Homo sapiens) (UniProt P51449)
Sequence (P51449 whole entry, looked up): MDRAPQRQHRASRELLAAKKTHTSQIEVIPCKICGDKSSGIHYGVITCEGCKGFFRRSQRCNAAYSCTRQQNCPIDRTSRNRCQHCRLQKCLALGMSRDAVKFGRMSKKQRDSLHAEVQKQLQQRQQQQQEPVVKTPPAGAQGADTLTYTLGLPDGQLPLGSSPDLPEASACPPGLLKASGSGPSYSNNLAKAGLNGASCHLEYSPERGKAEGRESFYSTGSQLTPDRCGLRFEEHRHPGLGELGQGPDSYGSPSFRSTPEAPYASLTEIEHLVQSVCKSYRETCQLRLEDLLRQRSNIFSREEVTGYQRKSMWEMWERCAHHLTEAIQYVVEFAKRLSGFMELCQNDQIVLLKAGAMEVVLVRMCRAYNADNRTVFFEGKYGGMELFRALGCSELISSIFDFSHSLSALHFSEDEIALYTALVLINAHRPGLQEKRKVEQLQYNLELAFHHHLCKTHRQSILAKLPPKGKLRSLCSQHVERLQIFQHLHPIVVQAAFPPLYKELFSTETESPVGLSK
Test: qHTS assay for small molecule antagonists of the retinoid-related orphan receptor gamma (ROR-gamma) signaling pathway (AID 651802);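 note: CHO cells with doxycycline-induced ROR-gamma expression; % is set by controls: 0 for no effect and ±100 for the full control effect; nearly all actives have a fitted effect of over 60% in size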
Conditions: ROR-gamma antagonist cell reporter assay; series mostly up to 92.2 µM; activity change, negative = inhibition: at the top concentration
Summary of the method: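 Steps: cells dispensed; compound or DMSO transferred by pin tool; doxycycline added to induce the ROR response element-driven luciferase; plates held 16hr at 37C; ONE-Glo added and luminescence measured.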

SMILES | activity change, negative = inhibition | outcome
Nc1ccn([C@H]2CS[C@@H](CO)O2)c(=O)n1 | 13.4% | –
CCOC(C)=O | 15.9% | –
CC1=C2[C@@H]([C@H](C)CC[C@H]2/C=C(\C)C(=O)O)[C@H](O)C1 | 0.545% | –
CCCCCCCC(=O)O | – | inactive
CC(O)CO (stereo unspecified) | – | inactive
CCOc1ccc2c(c1)C(C)=CC(C)(C)N2 | 88.6% | –
O=C(O)CCC(=O)C(=O)O | 3.9% | –
CCCCC/C=C\C/C=C\CCCCCCCC(=O)O | -23% | –
CC(C)=O | 17.7% | –
Cc1ccccc1 | – | inactive
